Test results: PMC9911399, “Two distinct binding modes provide the RNA-binding protein RbFox with extraordinary sequence specificity”
Positions count from the first letter of the chain named. Whole data set: some 16,000 sequences, median “ka relative to ugcaugu” near 0.0091, cut for the highest 2% near 0.032. Many of the other results were omitted from the sample, so the highest values are more common in it than they were.

T1: RBFOX1 RRM (Homo sapiens, UniProt Q9NWB1 109-208)
T1 sequence: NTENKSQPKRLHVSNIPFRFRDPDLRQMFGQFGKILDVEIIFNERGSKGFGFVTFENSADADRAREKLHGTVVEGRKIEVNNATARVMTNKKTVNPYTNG

B1: CCUUGGG (DNA:RNA)
RNA: GGGAGACCGGAAUUCAGAUUGUCCCCUUGGGUUAAAUCCCGUCGUAGCCACCA
DNA 1: CAATCTGAATTCCGGTCTCCC
DNA 2: TGGTGGCTACGACGGGATT
B2: CGCCUAC (DNA:RNA)
RNA: B1 RNA with C26G, U27C, U28C, G29U, G30A, G31C
DNA 1: CAATCTGAATTCCGGTCTCCC
DNA 2: TGGTGGCTACGACGGGATT
B3: AUGAUGU (DNA:RNA)
RNA: B1 RNA with C25A, C26U, U27G, U28A, G29U, G31U
DNA 1: CAATCTGAATTCCGGTCTCCC
DNA 2: TGGTGGCTACGACGGGATT
B4: GUAUGUA (DNA:RNA)
RNA: B1 RNA with C25G, C26U, U27A, G30U, G31A
DNA 1: CAATCTGAATTCCGGTCTCCC
DNA 2: TGGTGGCTACGACGGGATT
B5: GCAUGAA (DNA:RNA)
RNA: B1 RNA with C25G, U27A, G30A, G31A
DNA 1: CAATCTGAATTCCGGTCTCCC
DNA 2: TGGTGGCTACGACGGGATT
B6: GGAUGAG (DNA:RNA)
RNA: B1 RNA with C25G, C26G, U27A, G30A
DNA 1: CAATCTGAATTCCGGTCTCCC
DNA 2: TGGTGGCTACGACGGGATT
B7: GUAUGAG (DNA:RNA)
RNA: B1 RNA with C25G, C26U, U27A, G30A
DNA 1: CAATCTGAATTCCGGTCTCCC
DNA 2: TGGTGGCTACGACGGGATT
B8: GCAUGUA (DNA:RNA)
RNA: B1 RNA with C25G, U27A, G30U, G31A
DNA 1: CAATCTGAATTCCGGTCTCCC
DNA 2: TGGTGGCTACGACGGGATT
B9: GCCAUGA (DNA:RNA)
RNA: B1 RNA with C25G, U27C, U28A, G29U, G31A
DNA 1: CAATCTGAATTCCGGTCTCCC
DNA 2: TGGTGGCTACGACGGGATT
B10: GCAUAAA (DNA:RNA)
RNA: B1 RNA with C25G, U27A, G29A, G30A, G31A
DNA 1: CAATCTGAATTCCGGTCTCCC
DNA 2: TGGTGGCTACGACGGGATT
B11: GCAUAUA (DNA:RNA)
RNA: B1 RNA with C25G, U27A, G29A, G30U, G31A
DNA 1: CAATCTGAATTCCGGTCTCCC
DNA 2: TGGTGGCTACGACGGGATT
B12: GCAUAGA (DNA:RNA)
RNA: B1 RNA with C25G, U27A, G29A, G31A
DNA 1: CAATCTGAATTCCGGTCTCCC
DNA 2: TGGTGGCTACGACGGGATT
B13: CGCAUGA (DNA:RNA)
RNA: B1 RNA with C26G, U27C, U28A, G29U, G31A
DNA 1: CAATCTGAATTCCGGTCTCCC
DNA 2: TGGTGGCTACGACGGGATT
B14: GCAUGAG (DNA:RNA)
RNA: B1 RNA with C25G, U27A, G30A
DNA 1: CAATCTGAATTCCGGTCTCCC
DNA 2: TGGTGGCTACGACGGGATT
B15: GCAUUGA (DNA:RNA)
RNA: B1 RNA with C25G, U27A, G29U, G31A
DNA 1: CAATCTGAATTCCGGTCTCCC
DNA 2: TGGTGGCTACGACGGGATT
B16: AAUAAUA (DNA:RNA)
RNA: B1 RNA with C25A, C26A, U28A, G29A, G30U, G31A
DNA 1: CAATCTGAATTCCGGTCTCCC
DNA 2: TGGTGGCTACGACGGGATT
B17: GCGUGUG (DNA:RNA)
RNA: B1 RNA with C25G, U27G, G30U
DNA 1: CAATCTGAATTCCGGTCTCCC
DNA 2: TGGTGGCTACGACGGGATT
B18: UCUAACG (DNA:RNA)
RNA: B1 RNA with C25U, U28A, G29A, G30C
DNA 1: CAATCTGAATTCCGGTCTCCC
DNA 2: TGGTGGCTACGACGGGATT
B19: UCCCUGA (DNA:RNA)
RNA: B1 RNA with C25U, U27C, U28C, G29U, G31A
DNA 1: CAATCTGAATTCCGGTCTCCC
DNA 2: TGGTGGCTACGACGGGATT
B20: UCAAAGA (DNA:RNA)
RNA: B1 RNA with C25U, U27A, U28A, G29A, G31A
DNA 1: CAATCTGAATTCCGGTCTCCC
DNA 2: TGGTGGCTACGACGGGATT

target: T1, RBFOX1 RRM; assay: EMSA; HiTS-Eq, 1 nM pool, 10 min; buffer printed only for the single-RNA assays: 10 mM Tris pH 7.5, 150 mM NaCl, 3.4 mM EDTA, 0.001% NP-40, 30 C; details: tags: His6 N-terminal (pET28a); label: 5' 32P
Outline: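 These values rest on relative association constants, computed from read-count changes of each RNA species versus the control reaction and normalised to the cognate motif. Reads came from free RNA recovered by 8% native PAGE after purified RbFox RRM (wild type or mutant) at increasing concentrations was equilibrated for 10 min in 50 µL with 1 nM of a 5′-radiolabelled pool with 7 randomized nucleotides and DNA-annealed flanks.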

Binder	binding signal
B1	0.00389 KA relative to UGCAUGU
B2	0.00556 KA relative to UGCAUGU
B3	0.0132 KA relative to UGCAUGU
B4	0.0125 KA relative to UGCAUGU
B5	0.594 KA relative to UGCAUGU
B6	0.0205 KA relative to UGCAUGU
B7	0.0141 KA relative to UGCAUGU
B8	0.473 KA relative to UGCAUGU
B9	0.0124 KA relative to UGCAUGU
B10	0.00438 KA relative to UGCAUGU
B11	0.0014 KA relative to UGCAUGU
B12	0.0137 KA relative to UGCAUGU
B13	0.67 KA relative to UGCAUGU
B14	0.684 KA relative to UGCAUGU
B15	0.0124 KA relative to UGCAUGU
B16	0.000771 KA relative to UGCAUGU
B17	0.0222 KA relative to UGCAUGU
B18	0.00601 KA relative to UGCAUGU
B19	0.00782 KA relative to UGCAUGU
B20	0.00287 KA relative to UGCAUGU
